An excerpt weighted towards active compounds, which were near 9% of everything screened.
HttQ103 aggreg – mutant huntingtin aggregation inhibition; AID 1688; PC12 HttQ103-GFP aggregates, Acumen cytometry, 40 h; 1.1% of 220,000 active; Potency, µM (doses to about 46.1 µM), inactives show top-dose activity change, negative = inhibition, actives largely listed as inhibitors; further: on the % scale 0 is the no-effect control and ±100 the full control effect; nearly all actives have a fitted effect of over 60% in size
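PC12/HTTQ103-GFP, ecdysone-inducible; teb 100 nM; cpd qHTS titration; GFP aggregates read on laser cytometer, Ex 488/Em 500-530 nm.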
HTT cytoprotect – Huntington cell model cytoprotection by ATP luminescence; PC12 HTT-Q103 induced, cytoprotection, ATP luminescence, 40 h; Potency, µM (highest dose often 56.4 µM), for the others: cytoprotection (ATP increase), hits mostly activators; 0.14% of 230,000 active; further: % of control where 0% means no effect; nearly all actives have a fitted effect of over 45% in size
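Huntington model: PC12 line, ecdysone-inducible HTTQ103 exon1–GFP, tebufenozide 100 nM. Test articles in a dose series. Endpoint luminescence from cellular ATP.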
Luc counter – counter-screen: inhibitors of Kinase-Glo firefly luciferase | Q27757 | 0.28% of 200,000 active | Potency, µM (doses to about 38.3 µM), for inactives: top-dose activity change, negative = inhibition, hits mostly inhibitors | Kinase-Glo luciferase, ATP luminescence, 8 min | AID 1379; further: on the % scale 0 is the no-effect control and ±100 the full control effect; nearly all actives have a fitted effect of over 60% in size
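Compounds were added to a substrate mix at pH 7.2 (50 mM imidazole, 10 uM ATP, within the enzyme's linear range), followed by Kinase-Glo detection reagent; luminescence was measured after 8 minutes at ambient temperature.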
ALDH1A1 inh – blocks purified human ALDH1A1 activity | Purified ALDH1A1, NADH fluorescence, propionaldehyde substrate | P00352 | Potency, µM (series often up to 75.3 µM), for the others: at the top dose activity, negative = inhibition, actives largely listed as inhibitors | 7.3% of 220,000 active; active means well fitted inhibition curve with a large enough effect, not every such curve was filed as active; inconclusive means small, poorly fitted or top-dose-only effect, or another doubt; inactive means no such curve, though single readings can be large or run the other way;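 further: plate controls were no enzyme wells and a reference inhibitor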
Target sequence (P00352 whole entry, looked up): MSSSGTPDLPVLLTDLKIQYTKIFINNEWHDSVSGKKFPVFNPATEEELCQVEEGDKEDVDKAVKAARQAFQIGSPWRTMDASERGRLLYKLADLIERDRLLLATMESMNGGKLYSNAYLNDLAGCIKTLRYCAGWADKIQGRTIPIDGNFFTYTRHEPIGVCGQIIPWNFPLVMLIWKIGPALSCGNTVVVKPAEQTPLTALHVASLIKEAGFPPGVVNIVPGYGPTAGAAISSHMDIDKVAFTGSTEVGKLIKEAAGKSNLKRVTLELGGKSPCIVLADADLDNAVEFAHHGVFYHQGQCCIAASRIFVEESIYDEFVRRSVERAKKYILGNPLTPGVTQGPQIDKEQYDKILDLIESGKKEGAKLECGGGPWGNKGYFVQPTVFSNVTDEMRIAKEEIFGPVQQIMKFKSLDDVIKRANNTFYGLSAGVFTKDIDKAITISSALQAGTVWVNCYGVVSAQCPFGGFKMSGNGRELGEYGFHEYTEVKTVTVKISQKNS
HPGD inh – blocks human HPGD enzyme activity; 4.3% of 150,000 active; Potency, µM, inactives show at the top dose activity change, negative = inhibition, most hits filed as inhibitors; P15428; purified HPGD, NADH fluorescence kinetic, PGE2 substrate; active means well fitted inhibition curve with a large enough effect, not every such curve was filed as active; inconclusive means small, poorly fitted or top-dose-only effect, or another doubt; inactive means no such curve, though single readings can be large or run the other way; further: on the % scale 0 is the no-effect control and ±100 the full control effect
Target sequence (P15428 whole entry, looked up): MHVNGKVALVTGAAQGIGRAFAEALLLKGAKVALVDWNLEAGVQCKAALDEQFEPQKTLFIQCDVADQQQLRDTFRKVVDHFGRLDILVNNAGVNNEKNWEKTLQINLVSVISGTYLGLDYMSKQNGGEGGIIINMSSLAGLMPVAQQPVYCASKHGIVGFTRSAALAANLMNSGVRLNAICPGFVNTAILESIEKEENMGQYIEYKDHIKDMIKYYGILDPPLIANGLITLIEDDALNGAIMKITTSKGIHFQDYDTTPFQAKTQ
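20 nM HPGD preincubated 15 min at room temperature with compound in 50 mM Tris-HCl pH 8, 0.01% Tween 20. Started with 1 mM NAD+ and 30 uM prostaglandin E2; NADH fluorescence (360/450 nm) read 5 times over 30-s intervals, last minus first.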
LMNA splice mod – modulators of lamin A splicing; HeLa LMNA splicing GFP/RFP minigene ratio, 48 h; Potency, µM (titrated, usually from 46.1 µM), without a hit: top-dose ratio change, negative = inhibition, actives largely listed as inhibitors; 0.01% of 200,000 active; AID 1487; active means well fitted inhibition curve with a large enough effect in the signal ratio, with a control signal flat, not every such curve was filed as active; inconclusive means small, poorly fitted or top-dose-only effect, or effect the other way, or a change in a side signal; the % refers to the signal ratio; further: on the % scale 0 is the no-effect control and ±100 the full control effect
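S3 HeLa cells stably expressing lamin A-EGFP splicing minigene plus DsRed2, 600 cells/well, 48 h compound exposure at 37C. Laser-scanning cytometry; analysed as GFP (500-530 nm)/RFP (575-640 nm) total intensity ratio; 0.5% DMSO vehicle.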
The depositor's hits bear a star; ? = inconclusive; / = not tested or not shown; [ ] = another dose, or the depositor's remark. Unless noted, the call rests on the fitted dose curve; in most records, active means well fitted curve in the direction sought with a large enough effect; inconclusive means small, poorly fitted or top-dose-only effect, or another doubt; inactive means no such curve, though single readings can be large; an effect the other way counts as inactive or inconclusive. Potency means the concentration at half of the fitted maximal effect.

SMILES	HttQ103 aggreg	HTT cytoprotect	Luc counter	ALDH1A1 inh	HPGD inh	LMNA splice mod
CC(=O)Nc1ccc(C2=NN(C)C(=NCc3ccccc3)SC2)cc1	8.9%	-14.5%	-0.2%	2.82µM*	/	4.9%[46 µM]
CCCCSc1nc2c(c(=O)[nH]1)CCC2	13.9%	-16.6%	-5.6%	-12.2%	28.2µM*	5.2%
CC1CC(C)CN(C(=O)c2cc3c(s2)CCC3)C1 (configuration not stated)	2.0%[9.22 µM]	-10.9%	0.4%	?	12.6µM*	12.0%
O=C1CN(c2nnnn2-c2ccccc2)CCN1	-17.7%	11.8%	-1.5%	-0.2%	-11.2%	-0.5%
COC(=O)c1cc(C)nc(Sc2ccccc2N)n1	-32.5%[9.22 µM]	-32.0%[10 µM]	/	3.55µM*	/	/
Cc1ccc(C)c(Cn2nnc3c(=O)[nH]c(C4CCCN(C(=O)CC(C)C)C4)nc32)c1 (configuration not stated)	-18.2%	-0.8%	-1.1%	1.2%	10µM*	6.6%
COCCCN=C1NN=C(c2cc(C)n(-c3ccccc3F)c2C)CS1	?	-113.7%	-2.8%	25.1µM*	/	/
COc1cc(/C=C/C(=O)c2ccc(C)cc2)ccc1OCC#N	6.4%	-13.5%[10 µM]	1.8%	12.6µM*	-27.8%	?
Oc1cc(-c2ccccc2)c2ccccc2c1	6.1%	/	-2.7%	?	?	10.5%
COc1ccc(C(=O)Nc2cc([N+](=O)[O-])ccc2N2CCN(C)CC2)cc1	8.7%	-20.1%	-2.0%	0.4%	-6.8%	1.2%
COCCN(C(=O)c1ccccc1OC1CCN(S(C)(=O)=O)CC1)C(C)C	3.1%[9.22 µM]	16.7%[10 µM]	-1.2%	9.3%	/	-3.2%[46 µM]
O=C(OCn1ncc(Br)c(Br)c1=O)c1ccc(F)cc1	3.98µM*	-98.0%[10 µM]	-4.5%	0.0891µM*	22.4µM*	?
CCn1c2ccccc2c2cnc(N=CN(C)C)c(C#N)c21	8.91µM*	-72.7%	2.0%	?	-29.9%	-10.3%
N=C(N)c1ccc(N)cc1	/	10.1%[1.9 µM]	-3.4%	10.5%	-5.7%	?
COC(=O)C1C(=O)c2c([nH]c(C(=O)OC3CCCC3C)c2C)CC1C (configuration not stated)	?	-13.1%[10 µM]	0.3%	12.6µM*	-4.9%	-15.1%
CC1CCCCN1S(=O)(=O)c1ccc(C(=O)Nc2nnc(-c3ccccc3Cl)o2)cc1 (configuration not stated)	?	-25.0%[10 µM]	-3.5%	-4.8%	-7.8%	?
Oc1ccc2ccccc2c1/C=N/Nc1nnc(-c2ncc[nH]2)c2ccccc12	0.794µM*	-75.9%[10 µM]	-5.8%	2.5%	-13.1%	?
Cc1ccc(S(=O)(=O)N/N=C2/CCCCC2C2CCCCC2)cc1[N+](=O)[O-] (configuration not stated)	-0.6%	-3.5%[10 µM]	1.2%	35.5µM*	-10.1%	-1.5%
CC1(C)CC(=O)C=C(NCCN2CCN(C(=O)Nc3ccccc3)CC2)C1	5.62µM*	7.5%[10 µM]	-0.3%	-10.0%	-0.4%	16.6%
O=C(CSc1nnc(COc2ccccc2F)n1-c1ccccc1)NCc1ccco1	19.3%	4.8%	-3.0%	-9.3%	20µM*	-0.5%
O=C1OC2(c3cc(Br)c(O)c(Br)c3Oc3c2cc(Br)c(O)c3Br)c2c(Cl)c(Cl)c(Cl)c(Cl)c21	/	-79.5%	/	25.1µM*	12.6µM*	/
O=C1CCC/C(=N/Nc2ccc(Cl)cc2)C1	-13.6%	-11.3%[10 µM]	-4.8%	1.58µM*	/	?
COc1ccc(CCNC(=O)CC2SC(=NCCC(C)C)NC2=O)cc1OC (configuration not stated)	-0.7%	19.1%[10 µM]	-1.1%	?	-2.3%	-4.7%
C/C(=N\NC(=O)c1ccncc1)C12CC3CC(CC(C3)C1)C2	11.8%	/	-1.5%	?	-9.4%	-4.3%
COc1ccc(NC(=O)c2cc(-c3cccc(OC)c3)on2)cc1	-22.4%	-13.4%	-0.9%	?	/	1.0%[9.22 µM]
SMILES	HttQ103 aggreg	HTT cytoprotect	Luc counter	ALDH1A1 inh	HPGD inh	LMNA splice mod
O=C(Nc1ccccc1)C1=C[C@H](c2ccc3c(c2)OCO3)C[C@H](OCCCCO)O1	2.4%[9.22 µM]	-29.7%[10 µM]	/	-1.1%	/	/
O=[N+]([O-])c1cccc(/C=C2\CCC(/C=N/Nc3ccc4ccccc4n3)=C2N2CCOCC2)c1	11.8%	22.5%[10 µM]	-1.3%	?	-10.9%	-15.3%
Cc1cccc(/C=C2/SC(=O)N(Cc3ccccc3)C2=O)n1	-28.3%	14.6%	-2.2%	6.31µM*	-3.9%	4.3%
CN(C)/C=C1\Cc2ccccc2C1=O	-8.6%[9.22 µM]	9.0%[10 µM]	/	/	/	/
COC(=O)c1ccccc1NC(=O)COC(=O)CSCC(=O)N1CCOCC1	5.0%	10.8%	0.2%	-0.7%	5.9%	?
CCCCSc1nc2c(cc1C#N)CCC2	0.3%	-27.9%[0.074 µM]	0.3%	?	-13.4%	20.3%
O=C1c2cccnc2C(O)N1Cc1ccco1 (configuration not stated)	-16.4%	-16.6%[10 µM]	2.9%	20µM*	5.0%	-5.0%
COc1ccc(OC)c(CCNC(=O)C(=O)Nc2ccc3nc4n(c(=O)c3c2)CCCCC4)c1	19.5%[9.22 µM]	13.3%[10 µM]	/	/	/	/
O=C(/C=C/c1ccc(Br)o1)NC(c1ccccc1)c1ccccc1	?	-1.6%[10 µM]	0.0%	22.4µM*	7.9%	?
Cc1oc2c(O)c(O)ccc2c(=O)c1-c1ccccc1	12.9%[9.22 µM]	4.8%[10 µM]	/	/	/	?
COc1ccc(-c2cccc(C3CC=CC4C3C(=O)N(Cc3ccccc3)C4c3ccc(C(F)(F)F)cc3)c2)cc1 (configuration not stated)	1µM*	-44.9%[10 µM]	/	/	/	/
CC(=O)c1ccc2c(c1)C1C=CCC1C(c1ccc(S(=O)(=O)N3CCOCC3)cc1)N2 (configuration not stated)	10.9%	24.3%[10 µM]	-7.0%	25.1µM*	-9.2%	?
O=C(c1ccccc1F)N1CCN(c2ccc([N+](=O)[O-])c(NCc3cccnc3)c2)CC1	8.2%[9.22 µM]	4.2%[10 µM]	/	7.94µM*	/	/
COc1cc(C)nc2nc(SCc3ccccc3)nn12	-19.7%	11.3%	-5.9%	14.1µM*	-20.6%	-3.5%
O=C(NNC(=O)C1CCCO1)c1ccc(Cl)cc1 (configuration not stated)	14.3%	15.0%[10 µM]	1.7%	1.8%	-16.4%	-8.0%
CCOC(=O)Cc1csc(NC(=O)NC2(C(F)(F)F)Oc3ccc(Cl)cc3O2)n1 (configuration not stated)	11.1%[9.22 µM]	-22.5%	2.3%	-7.6%	-17.9%	?
CCCCCNC(=O)CCn1c(=O)oc2ccccc21	-12.7%	9.7%[10 µM]	1.9%	2.0%	-1.0%	0.4%
Cc1cc(C)cc(N(CC(=O)N2CCc3ccccc32)S(=O)(=O)c2c(C)noc2C)c1	-3.2%	11.4%	8.0%	8.91µM*	-14.0%	0.7%
CCOc1ccccc1-c1nc(CN(Cc2cnn(C)c2)C(C)C)c(C)o1	-2.2%[9.22 µM]	12.9%[10 µM]	0.4%	-6.2%	/	13.3%[46 µM]
CC(=O)n1cc([C@@H]2C=C(C(=O)Nc3ccccc3)O[C@H](OCCCCO)C2)c2ccccc21	17.2%[9.22 µM]	13.3%[10 µM]	/	12.6µM*	/	/
COc1cccc(/C=N/NC(=O)c2[nH]c(C)c(C(=O)N/N=C/c3cccc(OC)c3)c2C)c1	1.3%	19.4%[10 µM]	1.3%	-0.3%	-25.5%	?
CC(C)(C)c1ccc(CN2N=Nc3ccccc3S2(=O)=O)cc1	-10.4%[9.22 µM]	-47.0%	-1.7%	22.4µM*	?	?
Brc1cccc(-c2nnc3n2CCCCC3)c1	-9.3%	7.9%[0.074 µM]	-9.0%	-11.8%	6.31µM*	0.7%
O=C(Nc1ccccn1)c1csc2c1CCCC2	-7.4%[9.22 µM]	-14.6%[10 µM]	-4.2%	-4.5%	/	0.6%[46 µM]

From PubChem
